The supplement of paper PMC12494721
Counter-ions that a name gives are not always drawn.

The compounds below were run on Clostridium sporogenes DSM 1664 (assay: fold change of Tryptamine concentration vs plate DMSO controls (fold change (ratio)); higher = more amine produced, active = hit call of the paper (significant change in both replicates, either direction)). Conditions: incubation time: 27 h, anaerobic, 37 °C;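 for the amine columns active = adjusted P below 0.05 in both replicates with a change the same way and a mean fold change under 0.8 or over 1.25; inactive = the rest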.
Summary of the method: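 Each value is the fold change relative to DMSO-only wells on the same plate. Four gut bacterial strains were grown anaerobically in mGAM at 37 °C for 27 h in 80 µL wells, starting at OD 0.1 before a 1:1 dilution, with compounds at 20 µM final (sweeteners 50 µM). Whole cultures were extracted with cold acetonitrile/methanol containing 0.1% formic acid, centrifuged, and amines were quantified by LC–triple-quadrupole MS (dynamic MRM) against external calibration curves with within-batch drift correction. Values are means of 2 biological replicates.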

Fold change of Tryptamine concentration, inactive:
CCCCCCC[N+](CC)(CC)CCCCc1ccc(Cl)cc1 [Clofilium tosylate] (20 µM) 1.32, N=C(N)NCC1COC2(CCCCC2)O1 (stereo not given) [Guanadrel sulfate] (20 µM) 1, CCCC(CCC)C(=O)O[C@H]1C[C@H]2CC[C@@H](C1)[N+]2(C)C [Anisotropine Methylbromide] (20 µM) 1.06, COc1ccc2c(c1)c(CC(=O)OCC(=O)O)c(C)n2C(=O)c1ccc(Cl)cc1 [Acemetacin] (20 µM) 0.98, CN1CCCN=C1/C=C/c1cccc(O)c1 [Oxantel pamoate] (20 µM) 1.05, COc1c(O[C@@H]2O[C@H](CO)[C@@H](O)[C@H](O)[C@H]2O)cc2c(c1OC)-c1ccc(SC)c(=O)cc1[C@@H](NC(C)=O)CC2 [Thiocolchicoside] (20 µM) 1.01, Cc1c(Nc2ncccc2C(=O)O)cccc1C(F)(F)F [Flunixin meglumine] (20 µM) 1.03, C#C[C@]1(OC(C)=O)CC[C@H]2[C@@H]3CCC4=CC(=NO)CC[C@@H]4[C@H]3CC[C@@]21CC (mixture of isomers) [Norgestimate] (20 µM) 0.656, CC12CC3CC(C)(C1)CC(N)(C3)C2 [Memantine hydrochloride] (20 µM) 1.03, CC(CCc1ccccc1)NCC(O)c1ccc(O)c(C(N)=O)c1 (stereo not given) [Labetalol hydrochloride] (20 µM) 1
